Experimental data published in PubChem BioAssay AID602432 (Southern Research Specialized Biocontainment Screening …, 2012).
Potency and affinity values are given separately. Inconclusive results are not listed. Values without a mark were called inactive. No rule for the calls is given here.

Assay: HepG2 cell cytotoxicity, cytotoxicity control, set 6 (AID 602432)
Conditions: series mostly up to 50 µM; viability: at the top concentration

Going from CC(C)CCNC(=O)CSc1nc2c(c(=O)[nH]1)CCCC2 to CC(C)CCNC(=O)CSc1nc2c(c(=O)[nH]1)CCCCC2, the “viability” value falls from 105% to 102%.

Going from O=C(NCc1ccc(C(=O)N2CCN(c3ccccc3)CC2)cc1)NC1CCCCC1 to O=C(c1ccc(CNc2c(N3CCCC3)c(=O)c2=O)cc1)N1CCN(c2ccccc2)CC1, the “viability” value rises from 91.4% to 97.7%.

First: COCCNC(=O)CSc1nc2ccccc2c(=O)[nH]1
Second: CC(C)CCNC(=O)CSc1nc2ccccc2c(=O)[nH]1
The “viability” value of the first is higher: 100% for the first, 98.4% for the second.

Compared with O=C(CSc1nc2c(c(=O)[nH]1)CN(Cc1ccccc1)CC2)NC1CCCCC1, O=C(CSc1nc2ccccc2c(=O)[nH]1)NC1CCCCC1 is lower in “viability” value: 99.1% for the first, 93.4% for the second.

Compared with O=C(c1ccc(CNc2c(N3CCCC3)c(=O)c2=O)cc1)N1CCC(c2ccccc2)CC1, O=C(c1ccc(CNc2c(N3CCOCC3)c(=O)c2=O)cc1)N1CCC(c2ccccc2)CC1 is lower in “viability” value: 104% for the first, 103% for the second.

Going from O=C(CSc1nc2ccccc2c(=O)[nH]1)NC1CCOCC1 to COC(=O)C(Cc1ccccc1)NC(=O)CSc1nc2ccccc2c(=O)[nH]1 (configuration not stated), the “viability” value falls from 105% to 97.5%.

Compared with O=C(CSc1nc2c(c(=O)[nH]1)CCCC2)NC1CCCCC1, O=C(CSc1nc2c(c(=O)[nH]1)CCC2)NC1CCCCC1 is lower in “viability” value: 104% for the first, 98.8% for the second.

Compared with O=C(c1ccc(CNc2c(N3CCOCC3)c(=O)c2=O)cc1)N1CCN(c2ccccc2)CC1, CC1CCCN(c2c(NCc3ccc(C(=O)N4CC=C(c5ccccc5)CC4)cc3)c(=O)c2=O)C1 (configuration not stated) is lower in “viability” value: 111% for the first, 87.8% for the second.

For COc1ccc(NC(=O)NCc2ccc(C(=O)N3CCC(c4ccccc4)CC3)cc2)cc1, the “viability” value was 84.4%.
